Sampled rows, rich in hits. Any-hit rate of the full collection: about 2.9%.
DAGLB inh: DAGLB lipase inhibitors, primary screen, biochemical, fluorescence, HTS | Diacylglycerol lipase-beta (Homo sapiens), Q8NCG7 | 340,000 compounds, 0.059% hits | inhibition, % at 5.17 µM | HEK293T DAGLB membrane lysate, EnzChek fluorogenic substrate | AID 504411, 2011; in the data active means inhibition above about 34%
Myeloid diff MLP: induction of myeloid progenitor differentiation, primary screen, cell-based, flow cytometry, MLPCN library. ER-HoxA9 myeloid progenitors, lysozyme-GFP differentiation. calls only at 10 µM. 360,000 compounds, 1% hits. AID 624256, 2012;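 active means normalized GFP-positive differentiation at or above the plate's own cutoff, the solvent-only control mean plus 3 SD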;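 further: cells exposed to compound for four days before flow analysis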
ABHD5-PLIN5 inh: ABHD5-PLIN5 interaction inhibitors, primary screen, cell lysate, split luciferase complementation, luminescence; Perilipin-5 (Homo sapiens) + 1-acylglycerol-3-phosphate O-acyltransferase ABHD5 (Homo …; Split G. princeps luciferase complementation, 4 h; inhibition, % at 4 µM; 360,000 compounds, 0.78% hits;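 active means inhibition above the mean inhibition across every tested compound plus 3 SD, cut at about 22% in these data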
HGIII-sPLA2 inh: human group III sPLA2 inhibitors, primary screen, biochemical, QFRET, BODIPY PC-A2 liposome substrate | Group 3 secretory phospholipase A2 (Homo sapiens), Q9NZ20 | QFRET BODIPY PC-A2 liposome hydrolysis, fluorescence | inhibition, % at 12.2 µM | 370,000 compounds, 0.56% hits;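 active means inhibition above mean plus 3 SD of compounds lying within the high and low control bounds, cut at about 19% in these data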
Cardio protect: cardioprotection against H2O2-induced cell death, primary screen, uHTS, H9c2 cells, ATPLite luminescence. AID 588492, 2011. 360,000 compounds, 0.63% hits. H9c2 cardiomyocytes, H2O2 injury protection, 2 h. protection from H2O2 cell death, % at 20 µM;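 active means compounds giving at least 50% protection of heart cells from peroxide-induced death in the single-dose screen, raw or plate-pattern-corrected value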
Rtt109 Vps75: inhibitors of C. albicans Rtt109/Vps75 HAT, primary screen, biochemical, ThioGlo CoA-SH fluorescence, plate reader; Histone acetyltransferase RTT109 (Candida albicans (strain SC5314 / ATCC MYA-2876)), …; purified Rtt109/Vps75, 4 h; inhibition, % at 34.9 µM; 330,000 compounds, 0.16% hits; AID 540336, 2011;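 active means inhibition of at least 50% in every replicate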
Target sequence (Q5AAJ8 whole entry, looked up): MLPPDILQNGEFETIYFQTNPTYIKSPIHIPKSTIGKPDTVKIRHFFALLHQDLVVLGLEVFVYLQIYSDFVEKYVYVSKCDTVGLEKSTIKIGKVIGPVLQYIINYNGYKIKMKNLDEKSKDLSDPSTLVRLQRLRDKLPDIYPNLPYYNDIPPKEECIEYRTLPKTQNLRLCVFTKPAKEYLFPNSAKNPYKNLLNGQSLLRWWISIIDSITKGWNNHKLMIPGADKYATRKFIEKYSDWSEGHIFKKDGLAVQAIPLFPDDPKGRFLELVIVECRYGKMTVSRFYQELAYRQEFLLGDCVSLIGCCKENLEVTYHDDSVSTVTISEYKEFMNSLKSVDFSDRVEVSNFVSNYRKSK
Myeloid diff: inducers of myeloid progenitor differentiation, confirmation, cell-based, GFP/Mac1 flow cytometry, cherry pick 01. calls only. 2,300 compounds, 2% hits. ER-HoxA9 myeloid progenitors, GFP/Mac1 double-positive flow. shares compounds with Myeloid diff MLP;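 active means share of green or green-and-red cells above 9 and 9% in run 1 or 4 and 3% in run 2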
GFP autofluor: flagged as fluorescent in myeloid differentiation counter-screen; 2,300 compounds, 7.4% hits; ER-HoxA9 myeloid progenitors, no estrogen, GFP autofluorescence flow cytometry; vehicle wells 0%, positive control 100%; AID 651707; fluorescence response, % (concentration not given with the values); shares compounds with Myeloid diff MLP;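 active means over 5% cells positive for green fluorescent reporter, or over 2% positive for both it and APC stain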
Each line names hits and unclear results; the compound was inactive in the other large screens (follow-up assays come after a bar, where shown).

N#C/C(=N\Nc1ccc(S(=O)(=O)N2CCc3ccccc32)cc1)C(N)=S	Myeloid diff MLP active | Myeloid diff inactive | GFP autofluor inactive
CCOC(=O)N1CCC(n2c(SCC(=O)N3CCCC3)nc3ccccc3c2=O)CC1	none
COc1c(C)cc(Br)cc1C(=O)Nc1cccc(NC(=O)c2ccco2)c1	none (no result: HGIII-sPLA2 inh)
Cc1cccc(C(=O)N2CCC(=O)N([C@H](COCc3cccc(C(F)(F)F)c3)Cc3ccccc3)CC2)c1	none (no result: DAGLB inh, Cardio protect, Rtt109 Vps75)
CCOC(=O)Cc1c(C)nc2cc(C)nn2c1C	none
CCOC(=O)c1ccc(N2CCOCC2)c(NC(=O)c2nccnc2C(=O)O)c1	none
COc1ccc(-c2nnc(NC(=O)c3ccc(S(=O)(=O)N4COCC4(C)C)cc3)o2)cc1	none | Myeloid diff inactive | GFP autofluor 5.3
Cn1c(=O)c2c(nc(NCc3ccco3)n2C/C=C/c2ccccc2)n(C)c1=O	none | Myeloid diff inactive | GFP autofluor inactive
Cc1ccc(OCC(=O)Nc2ccccc2N2CCCC2)c(C)c1	none (no result: Rtt109 Vps75)
Cc1ccc(N(C(=O)Cn2nnc(-c3cccs3)n2)C(C(=O)NC2CCCC2)c2ccncc2)cc1 (stereo unspecified)	none | Myeloid diff inactive | GFP autofluor inactive
COc1cc(/C=C/C(=O)NC2CCCCC2)cc(OC)c1OC	none (no result: Myeloid diff MLP)
O=C(Cn1c(=O)[nH]c2ccsc2c1=O)NC1CCCCC1	Myeloid diff MLP active | Myeloid diff inactive | GFP autofluor inactive
Cc1cccc(NC(=O)CC2CCC2)c1	none | Myeloid diff inactive | GFP autofluor inactive
COc1ccc(C(=O)Cn2cc[n+](C)c2)cc1	Myeloid diff MLP active | Myeloid diff inactive | GFP autofluor inactive
COc1cc(CCC(=O)Nc2ccc(S(=O)(=O)NC3=NCCCCC3)cc2)cc(OC)c1OC	none | Myeloid diff inactive | GFP autofluor inactive
Cc1cc(N2CCN(C(c3ccnc4ccccc34)c3nnnn3-c3c(C)cccc3C)CC2)c2ccccc2n1 (stereo unspecified)	none (no result: DAGLB inh, Cardio protect, Rtt109 Vps75) | Myeloid diff inactive | GFP autofluor inactive
CCOc1cc(/C=C2\N=C(C)OC2=O)cc(Br)c1OCC(=O)OC	Myeloid diff MLP active | Myeloid diff inactive | GFP autofluor inactive
CCn1c(CNC(=O)COc2ccc(C(C)C)cc2)nnc1SCC(=O)Nc1ccc(F)cc1	none | Myeloid diff inactive | GFP autofluor inactive
O=[N+]([O-])c1ccc(/C=C/c2nc3ccc([N+](=O)[O-])cc3[nH]2)cc1	Myeloid diff MLP active | Myeloid diff inactive | GFP autofluor inactive
Cc1noc(C)c1-c1ccc(C(=O)NCCN2CCOCC2)c2occc12	none (no result: DAGLB inh, Rtt109 Vps75)
O=C(CSc1ccc2nnc(-c3ccc(Cl)cc3)n2n1)N1CCCc2ccccc21	none
CC1(C)CC(=O)C(CS(=O)(=O)c2ccccc2)=C(Cl)C1	none
O=C(COC(=O)C1=Cc2ccccc2OC1)NCc1ccco1	none
CCOc1ccc(N(CC(=O)NCc2ccco2)S(=O)(=O)c2ccc(OC)c(OC)c2)cc1	none
Cc1ccc(-c2cc(C(=O)N/N=C/c3ccccc3O)n[nH]2)o1	Myeloid diff MLP inconclusive
C=CCn1cnnc1SCC(=O)N(C1CCCCC1)C1CCS(=O)(=O)C1 (stereo unspecified)	none | Myeloid diff inactive | GFP autofluor inactive
COc1cccc(N2CCN(C(=O)c3ccc(Cl)c(S(=O)(=O)N4CCCCCC4)c3)CC2)c1	none (no result: Rtt109 Vps75)
C=CCC[C@@H](CCCCC)OC(=O)/C=C/[C@H](O)[C@@H](O)C[C@H](O)CC=C	Myeloid diff MLP active (no result: DAGLB inh, Cardio protect, Rtt109 Vps75) | Myeloid diff inactive | GFP autofluor inactive
CCn1c(-c2ccc(F)cc2)n[nH]c1=S	none | Myeloid diff inactive | GFP autofluor inactive
COc1ccc(Cn2c(C3CC3)nc3ccc(NC(=O)c4cccnc4)cc3c2=O)cc1	Myeloid diff MLP active (no result: HGIII-sPLA2 inh) | Myeloid diff inactive | GFP autofluor 13.6
COc1cc(/C=N/NC(=O)c2cccc(S(=O)(=O)N3CCCC3)c2)ccc1O	none
COc1cccc(NC(=O)C2CC(=O)N(C)C(=Nc3cccc(F)c3)S2)c1 (stereo unspecified)	none | Myeloid diff inactive | GFP autofluor inactive
CCc1ccccc1NC(=O)N1CCCC(CCC(=O)N(C)CCc2ccccn2)C1 (stereo unspecified)	none
CCOC(=O)N1CCN(C(=O)CSc2ccc3nnc(-c4ccncc4)n3n2)CC1	none
CC1(C)CC2(CC(c3ccc(F)cc3)c3ccc(O)cc3O2)NC(=S)N1 (stereo unspecified)	none
O=C(CSc1nc(=O)n(CCCN2CCOCC2)c2c1CCCC2)Nc1ccc(F)cc1F	Myeloid diff MLP active | Myeloid diff inactive | GFP autofluor inactive
Cc1noc(C)c1C(=O)OCC(=O)Nc1ccccc1SCC#N	Myeloid diff MLP active | Myeloid diff inactive | GFP autofluor 56.9
COCCn1c(SCc2cccc([N+](=O)[O-])c2)nc2ccccc2c1=O	none
COc1ccc(/C=N/NC(=O)c2ccc(N(C)S(=O)(=O)c3ccccc3)cc2)cc1	none
C=CCc1cccc(C=Nc2cc(Br)ccc2O)c1O	Myeloid diff MLP active | Myeloid diff inactive | GFP autofluor inactive
Cc1ccc(NC(=S)N(CCCN2CCCC2)Cc2cccn2Cc2ccc(Cl)cc2)cc1Cl	Myeloid diff MLP active | Myeloid diff inactive | GFP autofluor inactive
CCN1C(=O)Nc2cccc3cccc1c23	none
Clc1ccc(-c2nnc3sc(-c4ccc(Br)o4)nn23)cc1	none
Nc1c(C(=O)NCCc2ccccc2)sc2nc(N3CCOCC3)c3c(c12)CCCC3	none
CC(C)Oc1ccc(CCC(=O)N/N=C/c2ccc3c(c2)OCO3)cc1	none
Cc1ccc(C)c(NC(=O)CCC(=O)NNS(=O)(=O)c2ccc(Cl)cc2)c1	none
Cc1nc(N)c(C#N)c(-c2cccnc2)c1C	Myeloid diff MLP active | Myeloid diff inactive | GFP autofluor inactive

Screening results (PubChem)
